# Data from PubChem BioAssay (NCATS).
# Results filed as inconclusive are left out. Where a call stands in place of a potency, no number is given. The source made the active and inactive calls. Calls come from the whole dose curve; as a rule, active = well fitted inhibition curve with a large enough effect; inconclusive = small, poorly fitted or top-dose-only effect; inactive = no such curve, though single readings can be large or run the other way.
# Experiment: P-glycoprotein substrates identified in KB-3-1 adenocarcinoma cell line, qHTS therapeutic library screen (AID 1346986); note: nearly all actives have a fitted effect of over 60% in size;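 note: potency is for cytotoxicity meaning loss of cell viability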
# Conditions: KB-3-1 parental cells viability, CellTiter-Glo, 72 h; series mostly up to 44.5 µM; activity change, negative = cytotoxicity: at the top concentration
# Procedure: The ATP-binding cassette transporters P-glycoprotein (P-gp) is known to limit brain penetration of many chemotherapy drugs. […] We used the CellTiter-Glo viability assay to test library compounds against the parental KB-3-1 human cervical adenocarcinoma cell line and the colchicine-selected sub-line KB-8-5-11 that over-expresses P-gp. KB-8-5-11 cells were also tested in the presence of a P-gp inhibitor (tariquidar) to assess reversability of transporter-mediated resistance. Of the tested compounds, a total of 90 P-gp substrates were identified including 55 newly identified P-gp substrates. Substrates were confirmed using an orthogonal killing assay against HEK-293 cells transfected with P-gp. As exemplars, we confirmed that AT7159 (cyclin-dependent kinase inhibitor); AT9283, (Janus kinase 2/3 inhibitor); ispinesib (kinesin spindle protein inhibitor); gedatolisib (PKI-587, phosphoinositide 3-kinase/mammalian target of rampamycin inhibitor); GSK-690693 (AKT inhibitor); and KW-2478 (heat shock protein 90 inhibitor) were substrates , and direct ATPase stimulation was assessed. ABCG2 was also found to confer high levels of resistance to AT9283, GSK-690693 and gedatolisib, while ispinesib, AT7519 and KW-2478 were weaker substrates.
# The HeLa derivative cell line, KB-3-1, and its colchicine-selected, P-gp-overexpressing subline, KB-8-5-11 were maintained in DMEM with 10% FCS and Pen/Strep with glutamine at 37 degree C in 5% CO2. For KB-8-5-11 cells, colchicine was added to the medium at a concentration of 100 ng/mL. HEK-293 cells transfected with empty vector (pcDNA) or vector containing human ABCB1 (MDR-19) or ABCG2 (R-5) have been described previously (Robey, Lin, Qiu, Chan & Bates, 2011) and were maintained in EMEM supplemented with 10% FCS, Pen/Strep and glutamine with 2 mg/ml G418 to select for the expression of the transporter. Cultures were confirmed to be free of mycoplasma infection using the MycoAlert Mycoplasma Detection Kit (Lonza, Walkersville, MD). For the screen, assay medium was identical to culture medium except for KB-8-5-11 where colchicine was excluded from the medium.
# All cell lines were plated into 1536-well plates at 500 cells/well in 5 uL media. Compounds were then pinned in dose-response using a 1536-head pin tool (Kalypsis, San Diego, CA) and plates were incubated at 37 degree C in 5% CO2 for an additional 72 h. CellTiter-Glo reagent (Promega) was dispensed into the wells, incubated for 5 min and luminescence was read on a ViewLux instrument (Perkin-Elmer). Cytotoxic compounds were defined as those that yielded a curve class of -1.1, -1.2, -2.1, -2.2, -2.3, or -2.4, a maximum response of >50% and an AC50 of < 10 uM. Cherry-picked hits from screening analysis were tested with both the KB pair of cell lines, and the pcDNA (empty vector control) and MDR-19 (P-gp overexpressing) pair were tested, in the absence and presence of tariquidar.
# Potency is the fitted concentration of half-maximal effect.
Compound,outcome,"activity change, negative = cytotoxicity",Potency
CN(C)C(=O)[C@H](O)[C@H](Cc1ccccc1)NC(=O)c1cc2cc(Cl)ccc2[nH]1,inactive,–,–
Oc1ccc2ccccc2c1SSc1c(O)ccc2ccccc12,–,2.31% (inactive),–
Cc1cc2c(s1)Nc1ccccc1N=C2N1CCN(C)CC1,inactive,–,–
O=C1NC(=O)C(c2ccccc2[N+](=O)[O-])=C1Nc1ccc(O)c(Cl)c1,–,–,inactive
C[C@H](Cn1cnc2c(N)ncnc21)OCP(=O)(O)O,inactive,–,–
Oc1ccc(-c2nc(-c3ccc(F)cc3)c(-c3ccncc3)[nH]2)cc1,inactive,–,–
Cc1cc(C2CCCCC2)n(O)c(=O)c1,–,–,6.51 µM (active)
O=C1c2c(O)cc(O)cc2OC(c2ccc(O)c(O)c2)C1O (centres undefined),inactive,–,–
COCCCOc1ccnc(CS(=O)c2nc3ccccc3[nH]2)c1C (centres undefined),inactive,–,–
O=c1ccc2ccc(O)c(O)c2o1,inactive,–,–
O=C(NC(Cc1cc(=O)[nH]c2ccccc12)C(=O)O)c1ccc(Cl)cc1 (centres undefined),inactive,–,–
Cc1cc2cc3c(C)cc(=O)oc3c(C)c2o1,inactive,–,–
CCCOc1ccc2nc(NC(=O)OC)[nH]c2c1,–,–,0.291 µM (active)
CC1=C(C(=O)O)N2C(=O)[C@@H](NC(=O)[C@H](N)C3=CCC=CC3)[C@H]2SC1,inactive,–,–
COc1cc(C(C)=O)ccc1OCCCN1CCC(c2noc3cc(F)ccc23)CC1,inactive,–,–
N[C@@H](Cc1cc(I)c(Oc2cc(I)c(O)c(I)c2)c(I)c1)C(=O)O,inactive,–,–
CN(c1nccc(=O)[nH]1)C1CCN(c2nc3ccccc3n2Cc2ccc(F)cc2)CC1,inactive,–,–

Compound,outcome,"activity change, negative = cytotoxicity",Potency
Cc1nccn1CC1CCc2c(c3ccccc3n2C)C1=O (centres undefined),inactive,–,–
CC(C)c1ccc2oc3nc(N)c(C(=O)O)cc3c(=O)c2c1,inactive,–,–
O=C(NCCO[N+](=O)[O-])c1cccnc1,inactive,–,–
COc1cc(Nc2c(C#N)cnc3cc(OCCCN4CCN(C)CC4)c(OC)cc23)c(Cl)cc1Cl,–,–,18.4 µM (active)
c1cnc2cc3c(cc2n1)C1CNCC3C1,inactive,–,–
CCCCC(CC)COC(=O)C(C#N)=C(c1ccccc1)c1ccccc1 (centres undefined),inactive,–,–
CC(C)[C@H](N)C(=O)OCCOCn1cnc2c(=O)[nH]c(N)nc21,inactive,–,–
Nc1ccn([C@@H]2O[C@H](CO)[C@@H](O)C2O)c(=O)n1 (some centres undefined),inactive,–,–
CN(C)CCc1c[nH]c2ccc(Cn3cncn3)cc12,inactive,–,–
Oc1ccc(OCc2ccccc2)cc1,inactive,–,–
Nc1ncn([C@H]2C[C@H](O)[C@@H](CO)O2)c(=O)n1,inactive,–,–
CCOC(=O)C(C)Oc1cccc2c(=O)n(CC(=O)Nc3ccc4c(c3)OCCO4)ccc12 (centres undefined),inactive,–,–
CCC(C)(Oc1ccc(C2(c3ccc(OC(C)(CC)C(=O)O)cc3)CCCCC2)cc1)C(=O)O (centres undefined),inactive,–,–
CCOc1cc(CC(=O)N[C@@H](CC(C)C)c2ccccc2N2CCCCC2)ccc1C(=O)O,inactive,–,–
CCCc1cc(=O)[nH]c(=S)[nH]1,inactive,–,–
Cc1cc(Cl)ccc1OCCCC(=O)NO,inactive,–,–
O=C(CCc1ccc(O)cc1)c1c(O)cc(O)cc1O,inactive,–,–
